Details in all cases: mRNA level, 48 h; actives raise or lower the signal
Read-out in experiment [1]: Early growth response protein 1 (EGR1) transcription factor, EGR1 (gene 1958)
The experiment can be described thus: LTEA_HepaRG_EGR1: Life Technologies and Expression Analysis (LTEA) Assay for Early growth response protein 1 (EGR1) transcription factor using HepaRG (AID 2283490). A digest of the protocol: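 Read-out is EGR1 mRNA level by qRT-PCR, normalized to three housekeeping genes and analysed for gain or loss of signal against 0.5% DMSO. Source cells: human HepaRG, treated 48 h at up to 100 uM in half-log dilutions.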

Read-out in experiment [2]: Ezrin (EZR), EZR (gene 7430)
The experiment can be described thus: LTEA_HepaRG_EZR: Life Technologies and Expression Analysis (LTEA) Assay for Ezrin (EZR) using HepaRG (AID 2283491). In short, it runs like this: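 HepaRG, 48 h chemical exposure, 8-pt half-log series from 100 uM, 0.5% DMSO vehicle, duplicates. Read-out: EZR mRNA by TaqMan qRT-PCR (Fluidigm array), housekeeping-normalized; bidirectional curve fit vs DMSO baseline.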

Read-out in experiment [3]: Cytochrome P450 3A7 (Homo sapiens) (UniProt P24462)
The experiment in a line: LTEA_HepaRG_CYP3A7: Life Technologies and Expression Analysis (LTEA) Assay for CYP3A7 using HepaRG (AID 2283492). In short, it runs like this:
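Differentiated HepaRG cells in serum-free induction medium exposed 48 h in duplicate to 8-point half-log series from 100 uM top in 0.5% DMSO. CYP3A7 mRNA by qRT-PCR, normalized to ACTB/GAPDH/POLR2A, bidirectional fit versus DMSO.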

Read-out in the next experiment: CYP3A5 (gene 1577)
The experiment can be described thus: LTEA_HepaRG_CYP3A5: Life Technologies and Expression Analysis (LTEA) Assay for CYP3A5 using HepaRG (AID 2283493). A digest of the protocol: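 HepaRG plated 48 h, switched to serum-free induction medium, chemicals added 48 h (max 100 uM, half-log, 0.5% DMSO). RNA isolated; CYP3A5 by TaqMan qRT-PCR. Gain/loss vs DMSO.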

Read-out in experiment [4]: Fatty Acid-Binding Protein 1 (FABP1), FABP1 (gene 2168)
The experiment in a line: LTEA_HepaRG_FABP1: Life Technologies and Expression Analysis (LTEA) Assay for Fatty Acid-Binding Protein 1 (FABP1) using HepaRG (AID 2283494). In short, it runs like this: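 HepaRG, 48 h post-plating switched to serum-free induction medium, then dosed 48 h (duplicate, 8 pts, ≤100 uM, 0.5% DMSO). RNA → Fluidigm TaqMan qRT-PCR, FABP1 normed to ACTB/GAPDH/POLR2A. Bidirectional curve fit vs DMSO.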

Read-out in experiment [5]: Cytochrome P450 4A22 (Homo sapiens) (UniProt Q5TCH4)
The experiment can be described thus: LTEA_HepaRG_CYP4A22: Life Technologies and Expression Analysis (LTEA) Assay for Cytochrome P450 4A22 (CYP4A22) using HepaRG (AID 2283495). A digest of the protocol:
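Differentiated HepaRG cells in serum-free induction medium exposed 48 h in duplicate to eight half-log concentrations up to 100 uM in 0.5% DMSO. CYP4A22 mRNA quantified by TaqMan qRT-PCR, normalized to ACTB, GAPDH and POLR2A; bidirectional fit versus DMSO.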

Read-out in experiment [6]: Cytochrome P450 7A1 (Homo sapiens) (UniProt P22680)
The experiment in a line: LTEA_HepaRG_CYP7A1: Life Technologies and Expression Analysis (LTEA) Assay for Cytochrome P450 7A1 (CYP7A1) using HepaRG (AID 2283496). A digest of the protocol:
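HepaRG cells plated 48 h, then switched to serum-free induction medium and exposed in duplicate for 48 h to 8-point half-log series from 100 uM in 0.5% DMSO. CYP7A1 mRNA by qRT-PCR (TaqMan), normalized to ACTB/GAPDH/POLR2A; bidirectional fit versus DMSO.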

Read-out in experiment [7]: Glutathione S-Transferase (GSTA2), GSTA2 (gene 2939)
The experiment can be described thus: LTEA_HepaRG_GSTA2: Life Technologies and Expression Analysis (LTEA) Assay for Glutathione S-Transferase (GSTA2) using HepaRG (AID 2283497). A digest of the protocol:
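HepaRG, 48 h dosing, 8-pt half-log CRC from 100 uM, 0.5% DMSO vehicle, n=2; RNA → Fluidigm TaqMan qRT-PCR; GSTA2 vs ACTB/GAPDH/POLR2A; gain/loss fit vs DMSO.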

Read-out in experiment [8]: Glutamate-cysteine ligase catalytic (GCLC), GCLC (gene 2729)
The experiment can be described thus: LTEA_HepaRG_GCLC: Life Technologies and Expression Analysis (LTEA) Assay for Glutamate-cysteine ligase catalytic (GCLC) using HepaRG (AID 2283498). A digest of the protocol:
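Read-out is GCLC transcript level by Fluidigm-based TaqMan qRT-PCR, normalized to three housekeeping genes and fitted in both directions relative to 0.5% DMSO. Human HepaRG cells received chemicals for 48 h, up to 100 uM.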

Read-out in experiment [9]: growth arrest and DNA damage 45 (GADD45G), GADD45G (gene 10912)
The experiment in a line: LTEA_HepaRG_GADD45G: Life Technologies and Expression Analysis (LTEA) Assay for growth arrest and DNA damage 45 (GADD45G) using HepaRG (AID 2283499). In short, it runs like this: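 Differentiated human HepaRG cells, 48 h post-plating, exposed 48 h in serum-free induction medium to 8 half-log concentrations (top 100 uM, 0.5% DMSO) in duplicate. GADD45G mRNA measured by Fluidigm TaqMan qRT-PCR, normalized to ACTB, GAPDH, POLR2A; bidirectional fit versus DMSO.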

Read-out in experiment [10]: Glutamate-cysteine ligase regulatory (GCLM), GCLM (gene 2730)
The experiment can be described thus: LTEA_HepaRG_GCLM: Life Technologies and Expression Analysis (LTEA) Assay for Glutamate-cysteine ligase regulatory (GCLM) using HepaRG (AID 2283500). In short, it runs like this:
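Cells were plated, cultured 48 h, switched to serum-free induction medium, then dosed in duplicate for 48 h at eight half-log concentrations up to 100 uM. RNA was then profiled by qRT-PCR; gain or loss versus DMSO was fitted.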

Read-out in experiment [11]: Glutathione S-transferase M3 (GSTM3), GSTM3 (gene 2947)
The experiment in a line: LTEA_HepaRG_GSTM3: Life Technologies and Expression Analysis (LTEA) Assay for Glutathione S-transferase M3 (GSTM3) using HepaRG (AID 2283501). In short, it runs like this: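 Differentiated human HepaRG cells were exposed in duplicate for 48 h in serum-free induction medium, 8 points from 100 uM top in half-log steps, 0.5% DMSO. GSTM3 mRNA was measured by TaqMan qRT-PCR, normalized to ACTB, GAPDH and POLR2A; bidirectional fit versus DMSO.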

Read-out in experiment [12]: Heat shock 70 kDa protein 1 (HSPA1A), gene 3303
The experiment in a line: LTEA_HepaRG_HSPA1A: Life Technologies and Expression Analysis (LTEA) Assay for Heat shock 70 kDa protein 1 (HSPA1A) using HepaRG (AID 2283502). A digest of the protocol: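 Readout is HSPA1A transcript level by microfluidic qRT-PCR, normalized to three housekeeping genes and analysed for gain or loss of signal relative to 0.5% DMSO. Human HepaRG cultures received test chemicals for 48 h at up to 100 uM.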

Read-out in experiment [13]: Hypoxia-inducible factor 1-alpha (Homo sapiens) (UniProt Q16665)
The experiment in a line: LTEA_HepaRG_HIF1A: Life Technologies and Expression Analysis (LTEA) Assay for Hypoxia-inducible factor 1 (HIF1A) Trancription factor using HepaRG (AID 2283503). A digest of the protocol:
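Differentiated HepaRG cells in serum-free induction medium exposed 48 h, in duplicate, to 8-point half-log series from 100 uM in 0.5% DMSO. HIF1A mRNA measured by TaqMan qRT-PCR, normalized to ACTB/GAPDH/POLR2A, fitted bidirectionally versus DMSO.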

Read-out in experiment [14]: 3-Hydroxy-3-Methylglutaryl-CoA Synthase 2 (HMGCS2), HMGCS2 (gene 3158)
The experiment in a line: LTEA_HepaRG_HMGCS2: Life Technologies and Expression Analysis (LTEA) Assay for 3-Hydroxy-3-Methylglutaryl-CoA Synthase 2 (HMGCS2) using HepaRG (AID 2283504). In short, it runs like this: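 Human HepaRG cells in serum-free induction medium were exposed in duplicate for 48 h to 8-point half-log series from 100 uM top in 0.5% DMSO. HMGCS2 mRNA measured by TaqMan qRT-PCR, normalised to ACTB, GAPDH, POLR2A; bidirectional fit versus DMSO.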

Read-out in a further experiment: HGF (gene 3082)
The experiment can be described thus: LTEA_HepaRG_HGF: Life Technologies and Expression Analysis (LTEA) Assay for Hepatocyte Growth Facto (HGF) using HepaRG (AID 2283505). A digest of the protocol: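 Differentiated HepaRG cells in serum-free induction medium exposed 48 h in duplicate, 8 half-log concentrations from 100 uM in 0.5% DMSO. HGF mRNA by qRT-PCR, normalised to ACTB, GAPDH, POLR2A; bidirectional fitting.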

Read-out in experiment [15]: Insulin Like Growth Factor 1 (IGF1), IGF1 (gene 3479)
The experiment in a line: LTEA_HepaRG_IGF1: Life Technologies and Expression Analysis (LTEA) Assay for Insulin Like Growth Factor 1 (IGF1) using HepaRG (AID 2283506). In short, it runs like this: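 HepaRG, plated 48 h, then switched to serum-free induction media; test chemical 8-pt half-log from 100 uM (0.5% DMSO), duplicate, 48 h. Lysis in RLT, TaqMan qRT-PCR, norm. ACTB/GAPDH/POLR2A. Bidirectional fit vs DMSO.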

Read-out in experiment [16]: Intercellular Adhesion Molecule 1 (ICAM1), ICAM1 (gene 3383)
The experiment can be described thus: LTEA_HepaRG_ICAM1: Life Technologies and Expression Analysis (LTEA) Assay for Intercellular Adhesion Molecule 1 (ICAM1) using HepaRG (AID 2283507). A digest of the protocol:
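Differentiated human HepaRG cells in serum-free induction medium exposed 48 h in duplicate to 8 half-log concentrations (top 100 uM, 0.5% DMSO). ICAM1 mRNA quantified by TaqMan qRT-PCR, normalized to ACTB, GAPDH and POLR2A; bidirectional fitting versus DMSO.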

Read-out in experiment [17]: Insulin-like growth factor-binding protein 1 (IGFBP1), IGFBP1 (gene 3484)
The experiment in a line: LTEA_HepaRG_IGFBP1: Life Technologies and Expression Analysis (LTEA) Assay for Insulin-like growth factor-binding protein 1 (IGFBP1) using HepaRG (AID 2283508). A digest of the protocol: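 HepaRG cells, plated 48 h then switched to serum-free induction medium, exposed in duplicate for 48 h to 8-point half-log series from 100 uM in 0.5% DMSO. mRNA measured by qRT-PCR, normalized to ACTB/GAPDH/POLR2A; bidirectional fit versus DMSO.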

Read-out in experiment [18]: Interleukin 6 (IL6), IL6 (gene 3569)
The experiment can be described thus: LTEA_HepaRG_IL6: Life Technologies and Expression Analysis (LTEA) Assay for Interleukin 6 (IL6) using HepaRG (AID 2283509). A digest of the protocol: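 HepaRG, ~100,000 cells/well, 48 h pre-culture; serum-free induction medium; cmpd 8-pt half-log from 100 uM, 0.5% DMSO, duplicate, 48 h. Lysis in RLT, TaqMan qRT-PCR; gain or loss vs DMSO.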

The source made the active and inactive calls. Rule for the calls: active = hit-call score of the fitted dose curve at least 0.9, where 1 is the maximum; inactive = score below 0.9.

As a reminder, the AC50 is the midpoint of the concentration-response curve, whichever way the signal moves.

Hypoxia-inducible factor 1-alpha (Homo sapiens), sequence (Q16665 whole entry, looked up): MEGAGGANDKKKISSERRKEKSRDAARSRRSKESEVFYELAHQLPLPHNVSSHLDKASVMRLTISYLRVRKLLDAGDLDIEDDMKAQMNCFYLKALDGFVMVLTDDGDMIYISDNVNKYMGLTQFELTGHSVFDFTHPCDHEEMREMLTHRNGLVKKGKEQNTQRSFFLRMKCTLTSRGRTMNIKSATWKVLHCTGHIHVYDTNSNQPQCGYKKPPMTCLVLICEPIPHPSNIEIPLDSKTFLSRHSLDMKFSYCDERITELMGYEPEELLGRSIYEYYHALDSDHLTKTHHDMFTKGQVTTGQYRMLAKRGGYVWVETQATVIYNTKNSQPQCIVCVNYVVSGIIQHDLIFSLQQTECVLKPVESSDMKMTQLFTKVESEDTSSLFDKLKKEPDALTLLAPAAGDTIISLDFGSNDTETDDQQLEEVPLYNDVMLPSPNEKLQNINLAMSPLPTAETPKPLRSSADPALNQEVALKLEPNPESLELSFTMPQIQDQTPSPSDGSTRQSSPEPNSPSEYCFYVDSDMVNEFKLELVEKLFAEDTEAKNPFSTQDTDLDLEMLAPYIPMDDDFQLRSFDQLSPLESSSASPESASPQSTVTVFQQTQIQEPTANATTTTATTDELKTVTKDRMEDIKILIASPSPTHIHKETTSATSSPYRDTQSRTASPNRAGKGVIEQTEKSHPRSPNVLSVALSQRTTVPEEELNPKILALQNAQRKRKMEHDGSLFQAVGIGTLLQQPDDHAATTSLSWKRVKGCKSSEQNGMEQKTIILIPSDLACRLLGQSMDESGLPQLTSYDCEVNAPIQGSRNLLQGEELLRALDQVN
Cytochrome P450 3A7 (Homo sapiens), sequence (P24462 whole entry, looked up): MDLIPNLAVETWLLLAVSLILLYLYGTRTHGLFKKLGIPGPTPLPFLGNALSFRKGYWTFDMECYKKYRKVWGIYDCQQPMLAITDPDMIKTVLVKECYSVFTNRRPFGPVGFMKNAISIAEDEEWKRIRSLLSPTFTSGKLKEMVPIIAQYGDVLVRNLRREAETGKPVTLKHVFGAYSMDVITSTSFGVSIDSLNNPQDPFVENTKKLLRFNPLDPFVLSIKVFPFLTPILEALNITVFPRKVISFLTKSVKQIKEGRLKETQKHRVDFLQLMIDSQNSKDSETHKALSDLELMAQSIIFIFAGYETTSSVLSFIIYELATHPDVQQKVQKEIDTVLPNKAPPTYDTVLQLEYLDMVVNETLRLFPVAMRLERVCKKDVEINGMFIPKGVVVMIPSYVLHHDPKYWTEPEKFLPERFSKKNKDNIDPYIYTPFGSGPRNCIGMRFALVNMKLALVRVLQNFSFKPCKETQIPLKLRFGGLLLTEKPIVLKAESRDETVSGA

Regarding `COC(=O)N(C(=O)N1CO[C@@]2(C(=O)OC)Cc3cc(Cl)ccc3C2=N1)c1ccc(OC(F)(F)F)cc1`, the result (in [1]; in [2]; with CYP3A5 (gene 1577); in experiment [8]; in experiment [9]; in experiment [10]) was inactive. Also, the outcome (in experiment [11]; in experiment [12]; in experiment [13]; with HGF (gene 3082); in [16]; in experiment [18]) was inactive. Further, the AC50 in experiment [3] is 73.1 µM (active); in experiment [4] it was 40 µM (active); in experiment [5], 28.9 µM (active); in experiment [6], 31.8 µM (active); in [7] it was 51.3 µM (active); in experiment [14], 40 µM (active). Besides, the AC50 in experiment [15] is 4.25 µM (active); in experiment [17], 40 µM (active).

As for `Nc1c(Cl)c(F)nc(OCC(=O)O)c1Cl`, the molecule was classed as inactive (in experiment [1]; in experiment [2]; in experiment [3]; with CYP3A5 (gene 1577); in experiment [4]; in [5]). The outcome in experiment [6], in experiment [7], in experiment [8], in experiment [9], in experiment [10] and in [11] was inactive. Also, the result (in [12]; in experiment [13]; in [14]; in the experiment with HGF (gene 3082); in experiment [15]; in [16]) was inactive. Moreover, the result in [17] and in [18] was inactive.

`Clc1cccc(C(Cl)(Cl)Cl)n1`: the result (in experiment [1]; in [2]; in [3]; with CYP3A5 (gene 1577); in experiment [4]; in experiment [5]) was inactive. Besides, the call in experiment [6], in [7], in [8], in experiment [9], in experiment [10] and in experiment [11] was inactive. Further, the molecule was classed as inactive (in experiment [12]; in experiment [13]; in experiment [14]; in the experiment with HGF (gene 3082); in experiment [15]; in experiment [16]). For the same molecule, the molecule was called inactive in [17] and in experiment [18].

As for `O=C(O)c1c(Cl)ccc2cc(Cl)cnc12`, the outcome (in [1]; in experiment [2]; in experiment [3]; with CYP3A5 (gene 1577); in experiment [4]; in experiment [5]) was inactive. The molecule was classed as inactive in experiment [6], in experiment [7], in experiment [8], in [9], in experiment [10] and in [11]. The call (in experiment [13]; in experiment [14]; with HGF (gene 3082); in [15]; in [16]; in [17]) was inactive. In addition, the molecule was called inactive in experiment [18].

The record behind these values is PubChem BioAssay (EPA / NIEHS).
